In PubChem BioAssay (EPA / NIEHS):
Several values for one entry are separate records, joined by “and”; a condition that tells them apart may be missing. Identical values can stand only once. Results filed as inconclusive are left out. More than one record can exist for a structure, and the calls need not agree. Activity calls are given as the source filed them. How the source made its calls: active means hit-call score of the fitted dose curve at least 0.9, where 1 is the maximum; inconclusive means response in the unintended direction; inactive means score below 0.9.

The compounds below were run against Peroxisome proliferator-activated receptor gamma (Homo sapiens) (UniProt P37231) (assay: NVS_NR_hPPARg: NovaScreen (NVS) Nuclear Receptor Binding Assay for human Peroxisome Proliferator-activated Receptor gamma (PPARg) (AID 2283370)).
Sequence of Peroxisome proliferator-activated receptor gamma (Homo sapiens) (P37231 whole entry, looked up): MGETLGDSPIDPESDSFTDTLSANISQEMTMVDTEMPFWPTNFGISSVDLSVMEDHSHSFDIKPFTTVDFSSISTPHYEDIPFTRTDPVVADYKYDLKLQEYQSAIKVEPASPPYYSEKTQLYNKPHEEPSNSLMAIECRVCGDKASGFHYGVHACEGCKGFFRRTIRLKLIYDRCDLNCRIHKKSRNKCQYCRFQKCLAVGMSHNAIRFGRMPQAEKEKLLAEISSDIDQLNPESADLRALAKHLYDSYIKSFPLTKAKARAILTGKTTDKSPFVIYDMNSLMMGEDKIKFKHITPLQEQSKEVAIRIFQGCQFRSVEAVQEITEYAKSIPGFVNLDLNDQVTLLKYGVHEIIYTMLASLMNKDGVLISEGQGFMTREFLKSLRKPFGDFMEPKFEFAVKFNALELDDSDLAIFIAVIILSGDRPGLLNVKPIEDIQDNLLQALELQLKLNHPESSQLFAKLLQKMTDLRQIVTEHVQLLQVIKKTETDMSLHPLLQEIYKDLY
How it was run: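 Chemicals were tested first in duplicate at 25 uM, then in concentration series if active. Binding to cell-free PPARg protein was measured by fluorescence polarization after 2 h, with loss of signal scored against DMSO.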
With `CCCCC/C=C\CCC=O` the outcome was “inactive”. `CCCCCCCCO[C@@H]1O[C@H](CO)[C@@H](O)[C@H](O)[C@H]1O` was tested, and the AC50 was 36.5 µM (active). In the case of `CC/C=C\C/C=C\C/C=C\CCCCCCCC(=O)O`, the AC50 is reported as 0.00769 µM (active). With `C1CN(SSN2CCOCC2)CCO1` the outcome was “inactive”. `Oc1ccc(Cl)cc1Cc1cc(Cl)ccc1O` was tested, and the AC50 was 25 µM (active). For `CC(=O)OC(C)C`, the outcome was “inactive”. `O=C(C(Cl)Cl)N1CCOC12CCCCC2` was tested, and the outcome was “inactive”. `O=c1cc(-c2ccccc2)oc2ccccc12` was tested, and the outcome was “inactive”. With `CC(C)c1ccc2c(C(C)C)cc(C(C)C)c(S(=O)(=O)O)c2c1` the AC50 was 4.01 µM (active). `CCCCC(CC)CCC(CC(C)C)OS(=O)(=O)O` (centres undefined) was tested, and the AC50 was 8.17 µM (active) and 6.89 µM (active). For `O=S(=O)(O)c1ccccc1C=Cc1ccc(-c2ccc(C=Cc3ccccc3S(=O)(=O)O)cc2)cc1`, the outcome was “inactive”. In the case of `CCCCCCCC/C=C\CCCCCCCC(=O)O`, the AC50 is reported as 25 µM (active). In the case of `CC(C)C1=CC2=CC[C@@H]3[C@](C)(CCC[C@@]3(C)C(=O)O)[C@H]2CC1`, the outcome is reported as “inactive”. For `CCCCC/C=C\C/C=C\CCCCCCCC(=O)OC`, the AC50 was 8.81 µM (active) and the outcome was “inactive”. For `CCCCCCCCCCOS(=O)(=O)O`, the AC50 was 15.6 µM (active) and the outcome was “inactive”. For `CC1=NN(c2cc(S(=O)(=O)O)ccc2Cl)C(=O)C1N=Nc1ccccc1` (centres undefined), the outcome was “inactive”. `O=S1(=O)OC(c2ccc(O)cc2)(c2ccc(O)cc2)c2ccccc21` was tested, and the outcome was “inactive”. With `CCCCCCCC/C=C\CCCCCCCC(=O)OCCO` the outcome was “inactive”. `CCN(CCC#N)c1ccc(N=Nc2c(Cl)cc([N+](=O)[O-])cc2Cl)cc1` was tested, and the AC50 was 13.4 µM (active). In the case of `Cc1ccc(N/N=c2\c(=O)cc/c(=N/Nc3ccc(S(=O)(=O)O)cc3)c2=O)c(C)c1`, the AC50 is reported as 16 µM (active). With `CCCCCCCCCCCCCOP(=O)(O)O` the outcome was “inactive”.

These compounds were tested against human Dopamine Transporter (DAT), SLC6A3 (gene 6531) (UniProt Q01959) (assay: NVS_TR_hDAT: NovaScreen (NVS) Transporter Assay for human Dopamine Transporter (DAT) (AID 2283374);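 further: activity means loss of bound radioligand signal relative to DMSO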).
Sequence of human Dopamine Transporter (DAT), SLC6A3 (gene 6531) (Q01959 whole entry, looked up): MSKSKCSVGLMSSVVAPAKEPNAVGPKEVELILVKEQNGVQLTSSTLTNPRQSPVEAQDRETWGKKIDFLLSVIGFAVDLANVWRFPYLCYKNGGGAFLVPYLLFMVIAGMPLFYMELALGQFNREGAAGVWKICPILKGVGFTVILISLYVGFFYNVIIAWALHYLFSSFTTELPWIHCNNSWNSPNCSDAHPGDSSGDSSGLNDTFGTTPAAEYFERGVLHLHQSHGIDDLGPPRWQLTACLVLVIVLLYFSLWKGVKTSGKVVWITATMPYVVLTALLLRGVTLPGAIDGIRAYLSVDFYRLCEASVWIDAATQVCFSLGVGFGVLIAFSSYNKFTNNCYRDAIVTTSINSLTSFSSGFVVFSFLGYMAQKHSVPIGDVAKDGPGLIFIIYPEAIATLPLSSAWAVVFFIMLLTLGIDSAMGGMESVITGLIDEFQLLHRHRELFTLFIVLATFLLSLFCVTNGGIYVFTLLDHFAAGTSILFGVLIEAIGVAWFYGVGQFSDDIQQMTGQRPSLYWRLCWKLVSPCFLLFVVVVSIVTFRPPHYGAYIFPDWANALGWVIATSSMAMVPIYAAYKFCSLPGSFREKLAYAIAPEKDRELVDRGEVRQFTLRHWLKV
Method: NVS_TR_hDAT is a biochemical, single-readout assay that uses extracted gene-proteins in a cell-free assay. Measurements were taken 1 hour after chemical dosing in a 96-well plate.NVS_TR_hDAT is one of one assay component(s) measured or calculated from the NVS_TR_hDAT assay. It is designed to make measurements of radioligand binding, a form of binding reporter, as detected with scintillation counting signals by Filter-based radiodetection technology.Data from the assay component NVS_TR_hDAT was analyzed into 1 assay endpoint. This assay endpoint, NVS_TR_hDAT, was analyzed in the positive analysis fitting direction relative to DMSO as the negative control and baseline of activity. Using a type of binding reporter, loss-of-signal activity can be used to understand changes in the binding as they relate to the gene SLC6A3. Furthermore, this assay endpoint can be referred to as a primary readout, because the performed assay has only produced 1 assay endpoint. To generalize the intended target to other relatable targets, this assay endpoint is annotated to the transporter intended target family, where the subfamily is neurotransmitter transporter.
Binding assays used specific radioligands (tritiated, iodinated) with non-radioactive competitive displacement ligands in agonist or antagonist protocols (as indicated) and various reference compounds and inhibitors to titrate specific binding to receptors and transporters. Most enzyme assays (CYPs, kinases, phosphatases, proteases, HDACs) used recombinant protein and specific substrates (fluorescence mostly, some colorimetric and radioactive) and inhibitors, followed by a biochemical separation of substrate and product. All assays for the biochemical HTS were initially run in duplicate at a single concentration (10 uM for CYP450 assays and 25 uM for all others). […] Each assay was run with positive and negative controls, and concurrent controls on every plate. The follow-up (secondary) screen tested active chemical-pairs in concentration series, as well as a few additional assays not tested in the primary screen, some selected negative inactives, and several cases re-run in the concentration series for confirmatory purposes.
For `CC(C)=CC1CC(C)CCO1` (centres undefined), the outcome was “inactive”. With `CCCCCCCCCCCCCCCC[N+](C)(C)CC` the AC50 was 1.82 µM (active). With `CCCCC/C=C\C/C=C\CCCCCCCC(=O)OC` the outcome was “inactive”. For `c1ccc2c(c1)ccc1ncccc12`, the AC50 was 16.4 µM (active).

These compounds were tested against human Norepinephrine Transporter (NET), SLC6A2 (gene 6530) (UniProt P23975) (assay: NVS_TR_hNET: NovaScreen (NVS) Transporter Assay for human Norepinephrine Transporter (NET) (AID 2283377);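 further: cell-free membrane protein extracted from CHO cells expressing human NET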).
Sequence of human Norepinephrine Transporter (NET), SLC6A2 (gene 6530) (P23975 whole entry, looked up): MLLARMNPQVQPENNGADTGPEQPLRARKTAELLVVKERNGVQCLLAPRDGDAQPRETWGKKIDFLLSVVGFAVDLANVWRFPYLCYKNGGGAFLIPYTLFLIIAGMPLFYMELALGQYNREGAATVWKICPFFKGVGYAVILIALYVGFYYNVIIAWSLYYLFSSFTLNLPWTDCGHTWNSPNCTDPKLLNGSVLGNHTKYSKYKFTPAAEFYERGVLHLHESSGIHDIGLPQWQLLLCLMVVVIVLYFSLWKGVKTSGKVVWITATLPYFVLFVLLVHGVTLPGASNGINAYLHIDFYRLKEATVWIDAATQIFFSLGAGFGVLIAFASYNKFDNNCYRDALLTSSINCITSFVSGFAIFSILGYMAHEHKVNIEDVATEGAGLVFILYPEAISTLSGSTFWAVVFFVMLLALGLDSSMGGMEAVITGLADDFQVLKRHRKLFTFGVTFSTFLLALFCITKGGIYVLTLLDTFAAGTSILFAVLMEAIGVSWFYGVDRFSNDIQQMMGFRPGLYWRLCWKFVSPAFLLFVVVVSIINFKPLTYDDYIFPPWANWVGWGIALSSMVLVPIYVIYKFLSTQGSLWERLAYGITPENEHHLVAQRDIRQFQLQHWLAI
How it was run: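 Radioligand binding to human NET in cell-free CHO-derived protein preparations, read by filter-based scintillation counting 1 hour after dosing. Loss of signal versus DMSO baseline indicated displacement; primary screening in duplicate at 25 uM, actives then titrated.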
`CCCCCCCCCCCCCCCC[N+](C)(C)CC` was tested, and the AC50 was 2.32 µM (active). `CCCCC/C=C\C/C=C\CCCCCCCC(=O)OC` was tested, and the AC50 was 25 µM (active). With `c1ccc2c(c1)ccc1ncccc12` the AC50 was 7.22 µM (active). In the case of `COc1ccc2nc(N)sc2c1`, the AC50 is reported as 9.9 µM (active).

Each compound was assayed against mouse Estrogen Receptor alpha (Era), Esr1 (gene 13982) (UniProt P19785) (assay: NVS_NR_mERa: NovaScreen (NVS) Nuclear Receptor Binding Assay for mouse Estrogen Receptor alpha (Era) (AID 2283378);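 further: hit means loss of bound radioligand signal relative to DMSO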).
Sequence of mouse Estrogen Receptor alpha (Era), Esr1 (gene 13982) (P19785 whole entry, looked up): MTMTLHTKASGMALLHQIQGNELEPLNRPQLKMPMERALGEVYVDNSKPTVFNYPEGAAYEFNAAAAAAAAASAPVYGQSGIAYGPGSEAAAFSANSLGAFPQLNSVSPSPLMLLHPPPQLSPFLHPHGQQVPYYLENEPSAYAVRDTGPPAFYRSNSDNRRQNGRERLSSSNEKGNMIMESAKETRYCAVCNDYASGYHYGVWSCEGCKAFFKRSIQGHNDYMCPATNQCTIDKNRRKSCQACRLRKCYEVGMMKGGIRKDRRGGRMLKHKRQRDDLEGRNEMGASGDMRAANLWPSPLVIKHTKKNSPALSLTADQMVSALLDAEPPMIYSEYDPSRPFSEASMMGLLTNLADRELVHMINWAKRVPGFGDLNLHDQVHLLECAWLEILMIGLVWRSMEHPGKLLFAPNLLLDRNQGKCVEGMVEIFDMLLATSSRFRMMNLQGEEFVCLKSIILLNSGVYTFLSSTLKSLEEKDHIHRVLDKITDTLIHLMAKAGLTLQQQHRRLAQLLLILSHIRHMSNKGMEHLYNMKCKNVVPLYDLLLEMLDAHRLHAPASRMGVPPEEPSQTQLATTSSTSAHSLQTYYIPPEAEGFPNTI
How it was run: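 Extracted mouse Era incubated with tritiated or iodinated radioligand plus test chemical, 18 h. Bound fraction separated on filters, counted by scintillation. DMSO = negative control/baseline; duplicate single-point at 25 uM, then concentration-response follow-up.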
`CC/C=C\C/C=C\C/C=C\CCCCCCCC(=O)O` was tested, and the outcome was “inactive”. In the case of `CC(C)(c1cc(Br)c(OCCO)c(Br)c1)c1cc(Br)c(OCCO)c(Br)c1`, the outcome is reported as “inactive”. For `CC(=O)OC(C)C`, the outcome was “inactive”. For `S=C(NC1CCCCC1)NC1CCCCC1`, the outcome was “inactive”. For `CCCCCCCC/C=C\CCCCCCCC(=O)O`, the AC50 was 35.8 µM (active). `CC(C)C1=CC2=CC[C@@H]3[C@](C)(CCC[C@@]3(C)C(=O)O)[C@H]2CC1` was tested, and the outcome was “inactive”. For `CCCCC/C=C\C/C=C\CCCCCCCC(=O)OC`, the outcome was “inactive”. In the case of `O=S1(=O)OC(c2ccc(O)cc2)(c2ccc(O)cc2)c2ccccc21`, the AC50 is reported as 20.1 µM (active). In the case of `CCCCCCCCCCCCCOP(=O)(O)O`, the AC50 is reported as 39.4 µM (active).

The compounds below were run against Agonist Androgen Response Element (ARE), AR (gene 367) (UniProt P10275) (assay: OT_AR_ARELUC_AG_1440: Odyssey Thera (OT) 24-hour CHO-K1 Luciferase Assay for Agonist Androgen Response Element (ARE) (AID 2283379)).
Sequence of Agonist Androgen Response Element (ARE), AR (gene 367) (P10275 whole entry, looked up): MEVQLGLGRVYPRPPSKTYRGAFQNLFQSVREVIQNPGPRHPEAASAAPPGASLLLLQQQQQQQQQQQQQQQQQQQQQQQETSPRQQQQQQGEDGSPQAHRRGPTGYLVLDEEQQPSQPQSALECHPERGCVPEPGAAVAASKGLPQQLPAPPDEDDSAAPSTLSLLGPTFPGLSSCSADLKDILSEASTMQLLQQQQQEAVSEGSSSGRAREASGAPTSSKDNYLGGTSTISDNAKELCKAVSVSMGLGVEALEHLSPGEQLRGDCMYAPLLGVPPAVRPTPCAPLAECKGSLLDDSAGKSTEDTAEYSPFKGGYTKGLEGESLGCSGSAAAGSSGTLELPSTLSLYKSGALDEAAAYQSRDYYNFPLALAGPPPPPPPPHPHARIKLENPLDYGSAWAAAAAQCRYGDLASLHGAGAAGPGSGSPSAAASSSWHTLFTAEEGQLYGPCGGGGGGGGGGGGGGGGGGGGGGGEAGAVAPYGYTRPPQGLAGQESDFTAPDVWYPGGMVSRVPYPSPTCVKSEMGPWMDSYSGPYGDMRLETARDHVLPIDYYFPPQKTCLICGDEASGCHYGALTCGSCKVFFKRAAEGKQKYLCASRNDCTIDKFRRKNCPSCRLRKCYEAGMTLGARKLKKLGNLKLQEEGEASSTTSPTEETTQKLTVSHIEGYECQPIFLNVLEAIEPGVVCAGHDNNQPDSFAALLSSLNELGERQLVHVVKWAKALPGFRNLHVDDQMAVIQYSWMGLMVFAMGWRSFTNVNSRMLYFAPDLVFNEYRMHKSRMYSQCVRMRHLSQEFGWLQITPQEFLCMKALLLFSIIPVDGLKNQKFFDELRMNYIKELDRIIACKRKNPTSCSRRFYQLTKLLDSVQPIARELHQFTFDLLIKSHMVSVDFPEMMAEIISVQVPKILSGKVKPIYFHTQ
How it was run: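 Seed CHO-K1 cells; dose compounds for 24 h; add D-luciferin plus ATP in PBS; read luminescence. Signal increase relative to vehicle defines agonist activity, with at least 3 replicate wells per sample.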
For `CCCCC/C=C\CCC=O`, the AC50 was 1.31 µM (active). With `Oc1ccc(Cl)cc1Cc1cc(Cl)ccc1O` the outcome was “inactive”. With `O=c1cc(-c2ccccc2)oc2ccccc12` the outcome was “inactive”. For `CC(C)c1ccc2c(C(C)C)cc(C(C)C)c(S(=O)(=O)O)c2c1`, the outcome was “inactive”.

What follows are compounds tested against Estrogen receptor beta (Homo sapiens) (UniProt Q92731) (assay: OT_ER_ERbERb_1440: Odyssey Thera (OT) 24-hour HEK293T Protein-Complementation Assay for Estrogen Receptor-beta/-beta Homodimer (AID 2283380);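 further: fluorescence gain from ER beta LBD homodimer complementation read by laser scanning cytometry; scored as signal increase over DMSO baseline for both agonists and antagonists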).
Sequence of Estrogen receptor beta (Homo sapiens) (Q92731 whole entry, looked up, the tested form may be a part): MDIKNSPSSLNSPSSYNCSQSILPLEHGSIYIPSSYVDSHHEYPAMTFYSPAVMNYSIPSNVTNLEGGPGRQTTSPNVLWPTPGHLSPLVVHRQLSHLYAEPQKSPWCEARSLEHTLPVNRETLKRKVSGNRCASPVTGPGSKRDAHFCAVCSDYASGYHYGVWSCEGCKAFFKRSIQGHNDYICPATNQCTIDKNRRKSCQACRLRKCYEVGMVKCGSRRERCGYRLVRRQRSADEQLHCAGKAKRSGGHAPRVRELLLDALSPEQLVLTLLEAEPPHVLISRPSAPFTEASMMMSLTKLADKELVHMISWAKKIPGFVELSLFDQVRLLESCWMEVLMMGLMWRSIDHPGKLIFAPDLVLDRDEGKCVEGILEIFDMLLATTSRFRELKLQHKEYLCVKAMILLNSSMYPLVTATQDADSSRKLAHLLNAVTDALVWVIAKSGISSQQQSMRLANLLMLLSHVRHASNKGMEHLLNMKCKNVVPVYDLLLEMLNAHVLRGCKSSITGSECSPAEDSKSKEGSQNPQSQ
How it was run: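 HEK293T cells stably expressing human ER-beta LBD (aa 310-547) PCA homodimer pair, dosed 24 h; formaldehyde-fixed, Draq5-stained. Readout: increase in nuclear (agonist) or nuclear plus cytoplasmic (antagonist) fluorescence intensity versus DMSO, gain-of-signal fitting.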
In the case of `CCCCCCCCO[C@@H]1O[C@H](CO)[C@@H](O)[C@H](O)[C@H]1O`, the outcome is reported as “inactive”. `CC/C=C\C/C=C\C/C=C\CCCCCCCC(=O)O` was tested, and the outcome was “inactive”. With `Oc1ccc(Cl)cc1Cc1cc(Cl)ccc1O` the AC50 was 11.9 µM (active). `CC(=O)OC(C)C` was tested, and the AC50 was 25.9 µM (active). With `O=C(C(Cl)Cl)N1CCOC12CCCCC2` the outcome was “inactive”. `O=c1cc(-c2ccccc2)oc2ccccc12` was tested, and the AC50 was 49.2 µM (active). With `CCCCC(CC)CCC(CC(C)C)OS(=O)(=O)O` (centres undefined) the outcome was “inactive”. In the case of `O=S(=O)(O)c1ccccc1C=Cc1ccc(-c2ccc(C=Cc3ccccc3S(=O)(=O)O)cc2)cc1`, the outcome is reported as “inactive”. With `CCCCCCCC/C=C\CCCCCCCC(=O)O` the outcome was “inactive”. `CCCCC/C=C\C/C=C\CCCCCCCC(=O)OC` was tested, and the outcome was “inactive”. For `CC1=NN(c2cc(S(=O)(=O)O)ccc2Cl)C(=O)C1N=Nc1ccccc1` (centres undefined), the outcome was “inactive”. In the case of `O=S1(=O)OC(c2ccc(O)cc2)(c2ccc(O)cc2)c2ccccc21`, the outcome is reported as “inactive”. `CCCCCCCC/C=C\CCCCCCCC(=O)OCCO` was tested, and the outcome was “inactive”. With `Cc1ccc(N/N=c2\c(=O)cc/c(=N/Nc3ccc(S(=O)(=O)O)cc3)c2=O)c(C)c1` the outcome was “inactive”. For `CCCCCCCCCCCCCOP(=O)(O)O`, the outcome was “inactive”.
